Data from article PMC7862700, “An all-to-all approach to the identification of sequence-specific readers for epigenetic DNA modifications on cytosine”.

Key:
Assay in all cases: DAPPL (digital affinity profiling via proximity ligation, sequencing); 10 mM Tris-HCl pH 7.5, 50 mM NaCl, 1 mM DTT, 4% glycerol, room temperature, 30 min; GST-TFs on glutathione beads, 16-mer random dsDNA library, 0.1% formaldehyde crosslink after washing; high values mean tight binding
[1] = target: T1, FEV (Homo sapiens, UniProt Q99581 1-238); details: protein: recombinant; tags: N-terminal GST; dsDNA, one strand shown
T1 sequence: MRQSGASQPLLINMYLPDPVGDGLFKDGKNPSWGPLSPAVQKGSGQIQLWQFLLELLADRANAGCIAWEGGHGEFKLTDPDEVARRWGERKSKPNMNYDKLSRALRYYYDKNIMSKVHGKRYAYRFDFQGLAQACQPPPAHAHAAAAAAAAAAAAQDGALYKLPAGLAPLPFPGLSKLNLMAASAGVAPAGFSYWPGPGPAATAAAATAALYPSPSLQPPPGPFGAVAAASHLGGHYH
Procedure, shortened: (§1)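 Yeast served to express human transcription factors as GST fusions, which were then captured on glutathione beads and labelled with DNA barcodes. Pooled with a tag-only sample, they were incubated with 200 nmole of a 16-mer random double-stranded DNA library for 30 min at room temperature in Tris/NaCl/DTT/glycerol buffer, washed, crosslinked with 0.1% formaldehyde, ligated by proximity, amplified by PCR and sequenced. Dividing each hexamer's read frequency for a factor by its frequency for the tag-only sample gives the binding signal.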

[2] = target: ETV5 (Homo sapiens, UniProt P41161 1-510); details: protein: recombinant; tags: N-terminal GST; dsDNA, one strand shown
Procedure, shortened: as §1

[3] = target: HSF1 (Homo sapiens, UniProt Q00613 1-529); details: protein: recombinant; tags: N-terminal GST; chain copies: 3; dsDNA, one strand shown
Procedure, shortened: as §1

[4] = target: T2, SPIC (Homo sapiens, UniProt Q8N5J4 1-248); details: protein: recombinant; tags: N-terminal GST; dsDNA, one strand shown
T2 sequence: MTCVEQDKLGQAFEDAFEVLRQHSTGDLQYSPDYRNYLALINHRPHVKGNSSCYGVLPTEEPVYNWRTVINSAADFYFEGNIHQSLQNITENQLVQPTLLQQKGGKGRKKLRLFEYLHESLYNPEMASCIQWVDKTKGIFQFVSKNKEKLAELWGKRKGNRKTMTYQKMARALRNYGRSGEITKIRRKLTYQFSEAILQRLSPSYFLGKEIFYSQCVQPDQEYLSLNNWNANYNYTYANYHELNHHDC
Procedure, shortened: as §1

[5] = target: ELF4 (Homo sapiens, UniProt Q99607 1-663); details: protein: recombinant; tags: N-terminal GST; dsDNA, one strand shown
Procedure, shortened: as §1

[6] = target: T3, ELK4 (Homo sapiens, UniProt P28324-2 1-405); details: protein: recombinant; tags: N-terminal GST; dsDNA, one strand shown
T3 sequence: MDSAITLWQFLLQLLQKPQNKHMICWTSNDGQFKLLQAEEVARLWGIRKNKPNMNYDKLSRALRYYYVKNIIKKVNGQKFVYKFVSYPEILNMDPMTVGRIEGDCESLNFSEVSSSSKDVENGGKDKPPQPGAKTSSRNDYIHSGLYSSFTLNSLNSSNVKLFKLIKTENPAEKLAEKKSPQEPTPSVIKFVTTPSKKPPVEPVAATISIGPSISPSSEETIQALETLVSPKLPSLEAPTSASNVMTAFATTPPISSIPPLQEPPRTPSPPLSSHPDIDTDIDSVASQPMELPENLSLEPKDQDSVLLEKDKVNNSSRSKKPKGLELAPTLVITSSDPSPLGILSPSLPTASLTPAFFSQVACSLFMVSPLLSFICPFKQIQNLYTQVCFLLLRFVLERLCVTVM
Procedure, shortened: as §1

[7] = target: T4, ETV2 (Homo sapiens, UniProt O00321 1-342); details: protein: recombinant; tags: N-terminal GST; dsDNA, one strand shown
T4 sequence: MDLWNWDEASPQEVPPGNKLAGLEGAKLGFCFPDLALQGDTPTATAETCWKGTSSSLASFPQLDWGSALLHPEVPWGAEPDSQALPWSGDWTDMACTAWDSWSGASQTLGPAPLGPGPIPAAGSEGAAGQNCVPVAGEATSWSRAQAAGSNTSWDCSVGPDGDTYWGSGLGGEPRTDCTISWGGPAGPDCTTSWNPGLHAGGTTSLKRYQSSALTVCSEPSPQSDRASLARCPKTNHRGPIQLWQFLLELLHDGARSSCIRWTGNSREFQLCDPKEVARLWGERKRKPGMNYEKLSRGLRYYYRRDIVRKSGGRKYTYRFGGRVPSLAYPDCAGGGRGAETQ
Procedure, shortened: as §1

[8] = target: T5, ELF3 (Homo sapiens, UniProt P78545 1-371); details: protein: recombinant; tags: N-terminal GST; dsDNA, one strand shown
T5 sequence: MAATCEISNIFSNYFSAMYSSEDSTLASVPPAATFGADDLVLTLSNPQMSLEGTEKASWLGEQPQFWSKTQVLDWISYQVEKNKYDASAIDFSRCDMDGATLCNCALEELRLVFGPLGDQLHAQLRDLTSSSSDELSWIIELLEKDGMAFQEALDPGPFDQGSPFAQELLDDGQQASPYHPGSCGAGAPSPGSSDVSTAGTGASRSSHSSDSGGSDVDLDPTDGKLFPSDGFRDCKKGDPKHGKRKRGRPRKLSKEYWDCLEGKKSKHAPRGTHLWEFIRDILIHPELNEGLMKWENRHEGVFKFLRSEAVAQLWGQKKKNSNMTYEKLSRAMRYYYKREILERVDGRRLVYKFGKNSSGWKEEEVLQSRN
Procedure, shortened: as §1

[9] = target: ETV1 (Homo sapiens, UniProt P50549 1-477); details: protein: recombinant; tags: N-terminal GST; dsDNA, one strand shown
Procedure, shortened: as §1

[10] = target: T6, ERF (Homo sapiens, UniProt P50548 1-548); details: protein: recombinant; tags: N-terminal GST; dsDNA, one strand shown
T6 sequence: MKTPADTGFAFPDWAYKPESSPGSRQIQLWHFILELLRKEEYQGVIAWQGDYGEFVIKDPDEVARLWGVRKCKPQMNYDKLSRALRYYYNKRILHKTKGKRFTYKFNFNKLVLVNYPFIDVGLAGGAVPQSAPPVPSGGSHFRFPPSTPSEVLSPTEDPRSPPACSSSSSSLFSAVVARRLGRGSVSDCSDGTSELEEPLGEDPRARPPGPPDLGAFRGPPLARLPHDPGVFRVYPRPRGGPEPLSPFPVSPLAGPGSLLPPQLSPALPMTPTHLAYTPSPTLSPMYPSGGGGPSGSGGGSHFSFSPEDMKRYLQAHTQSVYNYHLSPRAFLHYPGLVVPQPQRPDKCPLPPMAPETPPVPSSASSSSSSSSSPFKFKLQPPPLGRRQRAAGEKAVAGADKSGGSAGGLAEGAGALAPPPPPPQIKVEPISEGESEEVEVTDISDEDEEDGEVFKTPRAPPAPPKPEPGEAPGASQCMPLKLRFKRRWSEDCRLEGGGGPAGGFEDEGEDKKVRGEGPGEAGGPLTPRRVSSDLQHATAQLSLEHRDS
Procedure, shortened: as §1

[11] = target: T7, ETV3L (Homo sapiens, UniProt Q6ZN32 1-361); details: protein: recombinant; tags: N-terminal GST; dsDNA, one strand shown
T7 sequence: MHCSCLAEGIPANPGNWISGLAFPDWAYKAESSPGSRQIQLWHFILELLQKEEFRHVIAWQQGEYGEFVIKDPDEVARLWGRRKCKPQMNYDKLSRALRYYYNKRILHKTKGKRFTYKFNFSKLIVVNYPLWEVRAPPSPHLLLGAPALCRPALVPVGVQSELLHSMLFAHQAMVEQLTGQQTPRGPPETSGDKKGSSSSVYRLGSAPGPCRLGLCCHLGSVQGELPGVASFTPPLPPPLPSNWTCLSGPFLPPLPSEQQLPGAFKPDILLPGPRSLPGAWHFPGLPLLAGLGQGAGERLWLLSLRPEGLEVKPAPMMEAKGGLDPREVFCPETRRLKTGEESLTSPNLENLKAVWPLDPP
Procedure, shortened: as §1

[12] = target: T8, ETS2 (Homo sapiens, UniProt P15036 1-469); details: protein: recombinant; tags: N-terminal GST; dsDNA, one strand shown
T8 sequence: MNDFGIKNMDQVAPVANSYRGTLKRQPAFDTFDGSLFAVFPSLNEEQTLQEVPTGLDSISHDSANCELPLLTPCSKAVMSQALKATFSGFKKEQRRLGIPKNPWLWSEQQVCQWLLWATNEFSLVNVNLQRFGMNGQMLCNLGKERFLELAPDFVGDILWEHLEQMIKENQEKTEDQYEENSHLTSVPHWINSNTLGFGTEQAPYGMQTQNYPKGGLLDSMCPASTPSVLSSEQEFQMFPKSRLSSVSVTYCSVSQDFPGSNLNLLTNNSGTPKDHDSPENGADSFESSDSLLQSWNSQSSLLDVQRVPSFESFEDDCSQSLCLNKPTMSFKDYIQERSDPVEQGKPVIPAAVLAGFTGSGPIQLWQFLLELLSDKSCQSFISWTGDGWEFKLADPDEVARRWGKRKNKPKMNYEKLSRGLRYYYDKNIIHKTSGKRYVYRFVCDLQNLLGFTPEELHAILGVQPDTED
Procedure, shortened: as §1

[13] = target: T9, SPDEF (Homo sapiens, UniProt O95238 1-335); details: protein: recombinant; tags: N-terminal GST; dsDNA, one strand shown
T9 sequence: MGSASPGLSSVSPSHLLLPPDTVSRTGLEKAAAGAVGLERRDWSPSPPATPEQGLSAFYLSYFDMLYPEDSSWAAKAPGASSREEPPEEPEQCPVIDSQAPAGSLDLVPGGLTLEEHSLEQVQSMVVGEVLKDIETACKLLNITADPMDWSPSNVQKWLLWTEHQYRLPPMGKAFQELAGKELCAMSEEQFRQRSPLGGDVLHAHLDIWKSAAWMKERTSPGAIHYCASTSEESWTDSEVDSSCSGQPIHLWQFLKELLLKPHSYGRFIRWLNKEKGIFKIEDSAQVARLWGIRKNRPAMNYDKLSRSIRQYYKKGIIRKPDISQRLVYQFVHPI
Procedure, shortened: as §1

[14] = target: T10, ETV7 (Homo sapiens, UniProt Q9Y603 1-341); details: protein: recombinant; tags: N-terminal GST; dsDNA, one strand shown
T10 sequence: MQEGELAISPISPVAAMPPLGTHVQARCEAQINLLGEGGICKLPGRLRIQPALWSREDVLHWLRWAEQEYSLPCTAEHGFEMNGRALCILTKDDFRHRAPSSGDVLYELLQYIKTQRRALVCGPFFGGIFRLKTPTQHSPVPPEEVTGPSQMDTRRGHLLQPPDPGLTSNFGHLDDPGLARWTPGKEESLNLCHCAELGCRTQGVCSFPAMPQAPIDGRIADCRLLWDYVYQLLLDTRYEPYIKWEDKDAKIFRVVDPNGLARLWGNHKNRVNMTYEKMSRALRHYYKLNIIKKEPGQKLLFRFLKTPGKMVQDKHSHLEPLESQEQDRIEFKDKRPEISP
Procedure, shortened: as §1

[15] = target: T11, ELF5 (Homo sapiens, UniProt Q9UKW6-2 1-255); details: protein: recombinant; tags: N-terminal GST; dsDNA, one strand shown
T11 sequence: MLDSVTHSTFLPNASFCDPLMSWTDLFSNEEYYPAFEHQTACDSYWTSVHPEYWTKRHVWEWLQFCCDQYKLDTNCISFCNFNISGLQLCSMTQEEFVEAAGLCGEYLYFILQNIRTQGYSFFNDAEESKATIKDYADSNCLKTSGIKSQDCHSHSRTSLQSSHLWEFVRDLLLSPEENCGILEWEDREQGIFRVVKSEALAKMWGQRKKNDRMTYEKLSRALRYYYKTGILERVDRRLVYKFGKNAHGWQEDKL
Procedure, shortened: as §1

[16] = target: T12, ETV3 (Homo sapiens, UniProt P41162-2 1-143); details: protein: recombinant; tags: N-terminal GST; dsDNA, one strand shown
T12 sequence: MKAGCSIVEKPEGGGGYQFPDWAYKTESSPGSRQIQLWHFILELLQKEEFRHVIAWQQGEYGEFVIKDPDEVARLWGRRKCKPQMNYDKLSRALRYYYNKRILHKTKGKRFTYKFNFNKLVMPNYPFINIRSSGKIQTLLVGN
Procedure, shortened: as §1

[17] = target: ETV6 (Homo sapiens, UniProt P41212 1-452); details: protein: recombinant; tags: N-terminal GST; dsDNA, one strand shown
Procedure, shortened: as §1

ETV5, sequence (P41161 whole entry): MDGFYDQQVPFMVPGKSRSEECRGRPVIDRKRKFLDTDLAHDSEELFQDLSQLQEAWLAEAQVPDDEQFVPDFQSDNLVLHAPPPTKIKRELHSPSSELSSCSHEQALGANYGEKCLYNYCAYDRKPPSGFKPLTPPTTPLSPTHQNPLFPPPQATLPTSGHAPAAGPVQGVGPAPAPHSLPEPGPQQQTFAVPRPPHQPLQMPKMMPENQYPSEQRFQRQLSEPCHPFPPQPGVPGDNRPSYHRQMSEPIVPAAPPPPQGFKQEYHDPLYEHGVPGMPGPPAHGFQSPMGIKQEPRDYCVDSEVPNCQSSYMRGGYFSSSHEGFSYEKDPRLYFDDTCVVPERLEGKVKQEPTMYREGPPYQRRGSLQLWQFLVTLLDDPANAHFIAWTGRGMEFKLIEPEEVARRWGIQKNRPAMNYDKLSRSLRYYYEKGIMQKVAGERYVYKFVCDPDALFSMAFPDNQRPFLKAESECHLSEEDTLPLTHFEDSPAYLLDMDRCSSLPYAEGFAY
HSF1, sequence (Q00613 whole entry): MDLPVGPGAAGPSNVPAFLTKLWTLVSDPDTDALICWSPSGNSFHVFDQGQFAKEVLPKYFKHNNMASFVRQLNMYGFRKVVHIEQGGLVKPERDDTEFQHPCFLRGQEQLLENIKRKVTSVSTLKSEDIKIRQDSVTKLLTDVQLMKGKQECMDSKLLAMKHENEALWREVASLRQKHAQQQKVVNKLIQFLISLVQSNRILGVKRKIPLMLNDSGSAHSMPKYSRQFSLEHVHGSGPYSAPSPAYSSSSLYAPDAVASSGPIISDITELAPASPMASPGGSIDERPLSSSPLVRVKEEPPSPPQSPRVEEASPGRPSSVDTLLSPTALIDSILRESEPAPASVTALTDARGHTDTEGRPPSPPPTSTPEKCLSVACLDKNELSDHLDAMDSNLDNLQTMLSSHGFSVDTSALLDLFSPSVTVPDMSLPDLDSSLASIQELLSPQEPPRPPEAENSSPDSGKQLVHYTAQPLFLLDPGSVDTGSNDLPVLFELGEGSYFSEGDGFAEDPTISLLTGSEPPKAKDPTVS
ELF4, sequence (Q99607 whole entry): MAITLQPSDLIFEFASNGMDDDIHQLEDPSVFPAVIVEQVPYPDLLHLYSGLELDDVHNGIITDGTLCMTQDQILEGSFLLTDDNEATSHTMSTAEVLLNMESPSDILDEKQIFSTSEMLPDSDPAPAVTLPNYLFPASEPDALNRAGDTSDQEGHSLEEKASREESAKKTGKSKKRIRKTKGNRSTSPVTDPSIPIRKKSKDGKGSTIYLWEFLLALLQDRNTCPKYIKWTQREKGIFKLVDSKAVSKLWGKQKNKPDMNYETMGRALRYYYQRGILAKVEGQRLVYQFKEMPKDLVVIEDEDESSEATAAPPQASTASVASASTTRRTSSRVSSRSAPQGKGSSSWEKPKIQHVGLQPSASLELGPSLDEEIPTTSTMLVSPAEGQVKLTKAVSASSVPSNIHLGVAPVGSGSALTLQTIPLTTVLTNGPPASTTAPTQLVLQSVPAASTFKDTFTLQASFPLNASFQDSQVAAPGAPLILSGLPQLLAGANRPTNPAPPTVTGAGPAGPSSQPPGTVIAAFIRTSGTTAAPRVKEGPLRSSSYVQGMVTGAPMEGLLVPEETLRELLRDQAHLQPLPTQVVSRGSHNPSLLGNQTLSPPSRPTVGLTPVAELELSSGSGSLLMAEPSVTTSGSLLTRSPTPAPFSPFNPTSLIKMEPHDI
ETV6, sequence (P41212 whole entry): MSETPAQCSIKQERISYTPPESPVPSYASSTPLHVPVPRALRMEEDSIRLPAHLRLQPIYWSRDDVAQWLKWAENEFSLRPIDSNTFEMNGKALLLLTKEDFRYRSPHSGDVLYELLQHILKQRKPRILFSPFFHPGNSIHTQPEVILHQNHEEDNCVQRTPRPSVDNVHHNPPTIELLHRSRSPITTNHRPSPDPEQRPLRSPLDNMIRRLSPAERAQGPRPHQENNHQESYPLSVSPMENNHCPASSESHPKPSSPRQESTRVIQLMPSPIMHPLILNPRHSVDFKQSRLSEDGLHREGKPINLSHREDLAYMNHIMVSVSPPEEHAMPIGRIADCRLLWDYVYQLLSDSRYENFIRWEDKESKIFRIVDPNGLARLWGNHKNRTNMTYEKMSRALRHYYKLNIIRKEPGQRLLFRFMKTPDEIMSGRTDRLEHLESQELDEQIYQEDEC
ETV1, sequence (P50549 whole entry): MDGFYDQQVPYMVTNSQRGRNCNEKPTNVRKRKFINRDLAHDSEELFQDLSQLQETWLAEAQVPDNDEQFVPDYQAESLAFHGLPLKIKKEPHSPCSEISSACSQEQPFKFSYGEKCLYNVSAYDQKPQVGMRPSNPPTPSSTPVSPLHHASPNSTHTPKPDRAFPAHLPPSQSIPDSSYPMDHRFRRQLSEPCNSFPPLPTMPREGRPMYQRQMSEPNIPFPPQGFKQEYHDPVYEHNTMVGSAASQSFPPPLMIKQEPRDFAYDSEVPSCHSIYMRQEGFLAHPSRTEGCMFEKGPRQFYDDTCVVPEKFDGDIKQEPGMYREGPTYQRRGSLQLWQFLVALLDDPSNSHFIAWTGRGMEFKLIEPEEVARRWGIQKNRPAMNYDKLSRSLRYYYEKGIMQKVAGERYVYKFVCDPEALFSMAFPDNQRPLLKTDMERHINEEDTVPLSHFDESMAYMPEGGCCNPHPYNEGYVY

Sequence | binding signal [1] | binding signal [2] | binding signal [3] | binding signal [4] | binding signal [5] | binding signal [6] | binding signal [7] | binding signal [8] | binding signal [9] | binding signal [10] | binding signal [11] | binding signal [12] | binding signal [13] | binding signal [14] | binding signal [15] | binding signal [16] | binding signal [17]
GATGGT | 1.07 fold enrichment (6-mer frequency, TF over GST control) | 1.16 fold enrichment (6-mer frequency, TF over GST control) | 1.02 fold enrichment (6-mer frequency, TF over GST control) | 1.19 fold enrichment (6-mer frequency, TF over GST control) | 1.11 fold enrichment (6-mer frequency, TF over GST control) | 1.18 fold enrichment (6-mer frequency, TF over GST control) | 1.37 fold enrichment (6-mer frequency, TF over GST control) | 1.19 fold enrichment (6-mer frequency, TF over GST control) | 1.22 fold enrichment (6-mer frequency, TF over GST control) | 1.22 fold enrichment (6-mer frequency, TF over GST control) | 1.19 fold enrichment (6-mer frequency, TF over GST control) | 1.13 fold enrichment (6-mer frequency, TF over GST control) | 1.04 fold enrichment (6-mer frequency, TF over GST control) | 1.06 fold enrichment (6-mer frequency, TF over GST control) | 1.08 fold enrichment (6-mer frequency, TF over GST control) | 1.12 fold enrichment (6-mer frequency, TF over GST control) | 1.1 fold enrichment (6-mer frequency, TF over GST control)
ATGGTC | 1.36 fold enrichment (6-mer frequency, TF over GST control) | 1.57 fold enrichment (6-mer frequency, TF over GST control) | 1.01 fold enrichment (6-mer frequency, TF over GST control) | 1.63 fold enrichment (6-mer frequency, TF over GST control) | 1.59 fold enrichment (6-mer frequency, TF over GST control) | 1.38 fold enrichment (6-mer frequency, TF over GST control) | 1.47 fold enrichment (6-mer frequency, TF over GST control) | 1.48 fold enrichment (6-mer frequency, TF over GST control) | 1.41 fold enrichment (6-mer frequency, TF over GST control) | 1.45 fold enrichment (6-mer frequency, TF over GST control) | 1.49 fold enrichment (6-mer frequency, TF over GST control) | 1.49 fold enrichment (6-mer frequency, TF over GST control) | 1.35 fold enrichment (6-mer frequency, TF over GST control) | 1.29 fold enrichment (6-mer frequency, TF over GST control) | 1.46 fold enrichment (6-mer frequency, TF over GST control) | 1.55 fold enrichment (6-mer frequency, TF over GST control) | 1.52 fold enrichment (6-mer frequency, TF over GST control)
